From PubChem BioAssay AID687001 (Broad Institute, 2013)
Results with a measured potency or affinity are listed apart. Active and inactive are the calls of the source.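 How the source made its calls: active means signal-lowering compounds whose fitted half-maximal concentration is at or below twice the top tested dose in every run; inconclusive means runs disagree, flat 30 to 70% inhibition, or poor curve fit; inactive means the rest.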

biological target: Protein S100-A4 (Homo sapiens) (UniProt P26447); assay: S100A4-myosin IIA binding inhibitor potency, dose response, biochemical, fluorescence polarization, cherry-picked hits (AID 687001); settings: FP, S100A4/TAMRA-myosin IIA peptide binding; series mostly up to 11 µM
Sequence (P26447 whole entry, looked up): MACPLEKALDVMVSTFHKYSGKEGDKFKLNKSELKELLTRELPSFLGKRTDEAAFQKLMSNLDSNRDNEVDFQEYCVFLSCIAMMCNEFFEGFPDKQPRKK

outcome, inactive:
C/C=C/c1ccc(C2[C@H]3CNC[C@@H]2N3S(=O)(=O)c2ccccc2C)cc1 (stereo partly drawn)
COc1ccc(CN(C)C[C@@H]2Oc3ccc(NS(=O)(=O)c4ccccc4)cc3CC(=O)N([C@H](C)CO)C[C@H]2C)cc1
CC(=O)Nc1ccc(Nc2nnc(-c3ccc(C)c(S(N)(=O)=O)c3)c3ccccc23)cc1
C[C@@H]1CN([C@@H](C)CO)S(=O)(=O)c2ccc(-c3cccc(C#N)c3)cc2O[C@@H]1CN(C)C(=O)c1ccc(F)cc1
C[C@H]1CN([C@@H](C)CO)C(=O)c2cc(NC(=O)CCC(F)(F)F)ccc2O[C@@H]1CN(C)S(=O)(=O)c1cn(C)cn1
CCc1ccc(NC(=O)C(C)OC(=O)c2ccc(NS(=O)(=O)c3ccc(C)c([N+](=O)[O-])c3)cc2)cc1 (stereo not drawn)
C[C@H]1CN([C@@H](C)CO)S(=O)(=O)c2ccc(C3=CCCCC3)cc2O[C@H]1CN(C)Cc1ccccc1
Cc1noc(C)c1S(=O)(=O)N(C)C[C@@H]1Oc2ccc(NC(=O)C3CC3)cc2CC(=O)N([C@@H](C)CO)C[C@H]1C
C[C@H](CO)N1C[C@H](C)[C@H](CN(C)Cc2ccccc2)Oc2ccc(NS(=O)(=O)c3ccccc3)cc2CC1=O
CC(C)Cc1cc(C(=O)NCCCN2CCOCC2)no1
COc1cc(C(=O)NCCc2ncccc2C)ccc1OC1CCN(C(C)=O)CC1
S=C(NCCCc1cnc[nH]1)NCCCN(Cc1ccc(Cl)cc1)c1ccc(Br)cn1
CCc1nc2c(OCc3ccccc3OC)cccn2c1N(C)C(=O)C(C)C
Cc1cccc(NC(=O)CNC(=O)c2ccccc2Cl)n1
C[C@@H]1CN([C@H](C)CO)S(=O)(=O)c2ccc(C3=CCCCC3)cc2O[C@@H]1CN(C)Cc1ccccc1
CN(C)CC/C=C1/c2ccccc2COc2ccc(CC(=O)O)cc21
COc1ccc(CN(C)C[C@H]2Oc3c(NC(=O)NC(C)C)cccc3C(=O)N([C@H](C)CO)C[C@H]2C)cc1
CC1CCN(c2nc3c(c(=O)[nH]c(=O)n3C)n2CC(C)CSc2nnnn2-c2ccccc2)CC1 (stereo not drawn)
CCOC(=O)c1c(S(=O)(=O)N2CCCC(C(=O)Nc3ccc(C)cn3)C2)c(C)n(C)c1C (stereo not drawn)
COc1ccc2[nH]c3c(c2c1)CCN1C(=O)N([C@@H](C)C(=O)NCc2ccccc2)C(=O)[C@]31C
O=S(=O)(CCS(=O)(=O)c1ccccc1)c1ccccc1
O=C(C[C@@H]1CC[C@@H](NC(=O)Cc2cccnc2)[C@H](CO)O1)Nc1ccc(-c2ccccc2)cc1
C[C@@H]1CN([C@H](C)CO)C(=O)c2cccc(NC(=O)CCCCCC(=O)Nc3ccccc3N)c2O[C@H]1CN(C)S(=O)(=O)c1cccs1
COc1ccc(CNC(=O)CNC(=O)[C@@H]2Cc3ccccc3CN2)cc1
CC(C)NC(=O)N(C)C[C@H]1Oc2ccc(NC(=O)CCCN(C)C)cc2C(=O)N([C@H](C)CO)C[C@H]1C
CCOC(=O)c1cc(C)sc1/N=C/C1C(=O)CCCC1=O
C[C@H](CO)N1C[C@H](C)[C@H](CN(C)CC2CC2)OCc2ccccc2-c2c(n(C)c3ccccc23)C1=O
O=C(CSc1ccc([N+](=O)[O-])cn1)Nc1ccc2c(c1)OCO2
Cc1cc(Br)ccc1NC(=O)CN(C)C(=O)c1ccc(-n2cncn2)c([N+](=O)[O-])c1
Cc1ccc(S(=O)(=O)n2cccc2C)cc1
CC(=O)N1CCCCN2[C@@H](CO)[C@H](c3ccc(-c4cccc(C(=O)N(C)C)c4)cc3)[C@@H]2C1
O=C(COC(=O)C1CC1)NCCc1ccccc1
O=C(CNC(=O)c1ccco1)NNC(=O)c1ccc(Br)cc1
COCC(=O)N1CC2(CCN(Cc3ccccc3Cl)CC2)c2c([nH]c3cc(OC)ccc23)[C@H]1CO
CCCN1[C@H](C(=O)N2CCCCC2)[C@@H](CO)[C@@H]2Cn3c(ccc(-c4ccccc4F)c3=O)[C@@H]21
O=C1CCCn2cc(nn2)COC[C@@H](Cc2ccccc2)N1
COc1ccc(S(=O)(=O)N2CCCCC2)cc1NC(=O)CCOc1cc(C)ccc1C
Cc1cc2c(cc1S(=O)(=O)N1CCN(c3cccc(C)c3C)CC1)OCCN2C
